Screening results (PubChem)
Only some compounds are listed: those with a hit (about 0.5% of all), similar ones and a draw of the others.
E coli growth-1 – E. coli V3065 growth inhibition, primary screen, counter-screen for AddAB inhibitor project, absorbance, OD600. 18 h. inhibition, % at 11.9 µM. actives 0.27% (n = 330,000). AID 449728, 2010;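 active = inhibition above the campaign's mean inhibition across all tested compounds plus 3 SD, cut at about 9.9% in these data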;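 also: uninfected addAB+ strain grown without phage in ampicillin broth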
Tat export inh – E. coli Tat export inhibitors, primary screen, MC4100, TorA-mCherry reporter, fluorescence, single point | inhibition, % at 10 µM | actives 0.036% (n = 340,000) | AID 488895, 2010;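 active = mean replicate inhibition at least 50% and at least half of replicates individually reaching 50%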;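 also: exported cargo escapes ClpAP degradation while cytoplasmic cargo is degraded and loses fluorescence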
E coli growth-2 – E. coli growth inhibition, primary screen, OD600 | Escherichia coli growth, 23 h; stronger effect = lower value | OD600 absorbance (no concentration beside the values) | actives 0.21% (n = 330,000) | AID 1053175, 2014;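 active = OD600 absorbance below the run mean of sample wells minus 3.6 SD, in any replicate, cut at about 0.56 in these data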
AddAB inh – growth inhibition of E. coli expressing H. pylori AddAB, primary screen, AddAB inhibitor project, absorbance; actives 0.29% (n = 330,000); inhibition, % at 11.9 µM; in the data active = inhibition above about 12%
phage Ecoli inh – growth loss of phage-infected E. coli, primary screen, RecBCD inhibitor project, absorbance, with phage, HTS. AID 651602, 2012. actives 0.26% (n = 360,000). inhibition, % at 11.9 µM; in the data active = inhibition above about 11%
AddAB confirm – growth loss of phage-infected E. coli expressing H. pylori AddAB, confirmation, AddAB inhibitor project, absorbance, E. coli V3065, T4 phage, triplicate; shares compounds with AddAB inh; inhibition, % at 11.9 µM; OD; T4 phage with gene 2 nonsense mutations; actives 64% (n = 880);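 active = mean inhibition above a set limit taken from the earlier primary screen, cut at about 13% in these data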;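 also: higher means less bacterial growth since AddAB block lets phage replicate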
RecBCD counter – growth loss of RecBCD+ E. coli with mutant T4 phage, counter-screen for AddAB inhibitor project, absorbance, V66 E. coli | inhibition, % at 11.9 µM | shares compounds with AddAB inh | actives 73% (n = 880) | OD growth;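 active = mean inhibition above the mean of solvent-only control wells plus 3 SD, cut at about 4% in these data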;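 also: optical density read after an 18 h incubation at 37 °C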
Bact viability – bacterial viability inhibition counter-screen, confirmation, counter-screen for AddAB inhibitor project, absorbance; shares compounds with AddAB inh; absorbance (AddAB counterscreen); inhibition, % at 11.9 µM; actives 35% (n = 880); in the data active = inhibition above about 25%
RecBCD conf – growth loss of phage-infected RecBCD+ E. coli, confirmation, RecBCD inhibitor project, absorbance, E. coli V66, T4 gene 2 phage. shares compounds with phage Ecoli inh. E. coli V66 + T4 2- phage, growth OD. inhibition, % at 11.9 µM. actives 45% (n = 890). AID 651982, 2013;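 active = mean inhibition over triplicates exceeding the hit threshold derived in the original primary screen, cut at about 11% in these data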
Ecoli viability – E. coli viability inhibition, counter-screen for RecBCD inhibitor project, absorbance, high throughput. shares compounds with phage Ecoli inh. inhibition, % at 11.9 µM. absorbance (OD) growth. actives 29% (n = 890); in the data active = inhibition above about 20%;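 also: E. coli strain V66 grown with compound alone and no phage infection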
AddAB counter – growth loss of phage-infected AddAB-carrying E. coli, confirmation, counter-screen for RecBCD inhibitor project, absorbance, E. coli V3065, T4 phage | E. coli expressing H. pylori AddAB + T4 phage, OD growth; gene 2 mutant T4, recBCD-deleted host | inhibition, % at 11.9 µM | shares compounds with phage Ecoli inh | actives 45% (n = 890);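 active = mean inhibition above the solvent-only control wells' mean plus 3 SD, cut at about 22% in these data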;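 also: higher means less bacterial growth from phage killing when AddAB is blocked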
Hits are given with their value; – = inactive; · = no result given; + = active, no number; ! = not confirmed by another sample.

SMILES | E coli growth-1 | Tat export inh | E coli growth-2 | AddAB inh | phage Ecoli inh | RecBCD conf | Ecoli viability | AddAB counter | others
Fc1ccc(CNC2CN3CCC2CC3)cc1 (centres undefined) | – | – | – | – | 12.8 | – | – | –
CCc1nnc(NS(=O)(=O)c2ccc(N=Cc3c(O)n(-c4ccc(Cl)cc4)c(=O)[nH]c3=O)cc2)s1 | – | – | – | – | 12.5 | – | – | –
CCCN(CCC)C1Cc2cc(OC)c(OC)cc2C1 | 99 | – | – | 98 | – | · | · | · | AddAB confirm=–;RecBCD counter=–;Bact viability=–
C=C1C2C[C@]3(C1O)C1CC4[C@@]5(C)CCC(O)[C@@]4(C1N(CC)C5)C3CC2O (some centres undefined) | · | · | – | · | · | · | · | ·
N/C(=N\[N+](=O)[O-])N/N=C/c1ccc(O)cc1 | – | – | · | – | – | · | · | ·
COC(=O)C1=COC(C)C2CN3CCC4(C(=O)Nc5ccccc54)C3CC12 (centres undefined) | – | – | – | – | 11.2 | – | – | –
CNc1cc(Cl)c2nonc2c1[N+](=O)[O-] | · | – | 0.46 | · | – | · | · | ·
COC(=O)C1=C(c2cccc(C#N)c2)CC2CCC1N2C(=O)NCCNC(C)=O (centres undefined) | · | · | – | · | · | · | · | ·
COC(=O)C1=C(c2ccc(F)cc2OCc2ccccc2)CC2CCC1N2C(=O)N1CCC(O)(c2ccc(Cl)cc2)CC1 (centres undefined) | · | · | – | · | · | · | · | ·
CCCNC(=O)N1C2CCC1C(C(=O)OC)=C(c1ccc(-c3ccccc3)c(F)c1)C2 (centres undefined) | · | · | – | · | · | · | · | ·
COC(=O)C1=C(c2ccc(-c3ccccc3)c(F)c2)CC2CCC1N2C(=O)NCCO (centres undefined) | · | · | – | · | · | · | · | ·
Cc1cc([N+](=O)[O-])c2ccccc2[n+]1[O-] | 21 | – | 0.48 | 28 | · | · | · | · | AddAB confirm=99;RecBCD counter=11;Bact viability=33
CNc1ccc2oc(CC3O[C@@]4(CCC3C)OC(C(C)C(=O)c3ccc[nH]3)C(C)CC4C)nc2c1C(=O)O (some centres undefined) | · | · | – | · | · | · | · | ·
CN1CCN(c2ccc([N+](=O)[O-])c3no[n+]([O-])c23)CC1 | 103 | 51 | 0.057 | 102 | 30 | 14 | – | 101 | AddAB confirm=101;RecBCD counter=19;Bact viability=89
COC(=O)C1=C(c2ccc(OC)c(OC)c2)CC2CCC1N2C(=O)NCc1ccc(F)cc1 (centres undefined) | · | · | – | · | · | · | · | ·
Cc1ccc(C[n+]2c(-c3ccc(C)cc3)cc(-c3ccc(C)cc3)cc2-c2ccc(C)cc2)cc1 | 25 | – | 0.41 | 16 | · | · | · | · | AddAB confirm=55;RecBCD counter=12;Bact viability=–
CNS(=O)(=O)c1ccc(N=Cc2c(O)n(-c3ccc(C)cc3)c(=O)[nH]c2=O)cc1 | – | – | – | – | – | · | · | ·
COC(=O)C1=C(c2cccc(OC)c2OC)CC2CCC1N2C(=O)NC1CCCCC1 (centres undefined) | · | · | – | · | · | · | · | ·
COC(=O)C1=C(c2ccc(-c3ccccc3)c(F)c2)CC2CCC1N2C(=O)NCc1cccc2ccccc12 (centres undefined) | · | · | – | · | · | · | · | ·
COC12C(COC(N)=O)C3=C(C(=O)C(C)=C(N)C3=O)N1CC1C2N1C (centres undefined) | 98.7 | 80.4 | 0.0535 | 94.2 | 81.7 | 94.1 | 94.2 | 96.3 | AddAB confirm=97.5;RecBCD counter=89.0;Bact viability=98.7
Clc1ccc(C(c2ccc(Cl)cc2)n2cc[n+](CC(OCc3ccc(Cl)cc3Cl)c3ccc(Cl)cc3Cl)c2)cc1 (centres undefined) | – | – | 0.094 | – | – | · | · | ·
